From PubChem BioAssay (NCATS)
Records with an inconclusive call do not appear. Entries that show only a call come without a potency. Active and inactive are the calls of the source. The call rests on the fitted dose curve; in most records, active means well fitted curve in the direction sought with a large enough effect; inconclusive means small, poorly fitted or top-dose-only effect, or another doubt; inactive means no such curve, though single readings can be large; an effect the other way counts as inactive or inconclusive.
Potency means the concentration at half of the fitted maximal effect.

Test system: not listed separately
Assay: qHTS to identify inhibitors of the type 1 interferon - major histocompatibility complex class I in skeletal muscle: primary screen against the NCATS Pharmaceutical Collection (AID 1347407);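 further: luminescence of HiBiT knocked into endogenous HLA-B as interferon-induced MHC class I level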
Settings: human skeletal muscle cells, IFN-b-induced MHC-I HiBiT luminescence, 24 h; series mostly up to 45.9 µM
How it was run: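 HLA-B HiBiT myoblasts, dexamethasone-free growth medium + 4 ng/ml IFN-b; compounds pinned 1 h after seeding, […] from 46 uM; 24 h, 37 C, 5% CO2; lytic HiBiT detection, 10 min RT, luminescence.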
With `Clc1ccccc1-c1nc(-c2ccncc2)no1` the Potency was “inactive”.
In the case of `NCCO`, the Potency is reported as “inactive”.
With `COc1cc(NC(C)CCCN)c2ncccc2c1` (stereo not drawn) the Potency was “inactive”.
In the case of `CN1CCN(c2cc3c(nn2)Oc2ccccc2N3C)CC1`, the Potency is reported as “inactive”.
With `Oc1c(Br)cc(Br)c2cccnc12` the Potency was “inactive”.
In the case of `O=C(OCc1ccccc1)c1ccccc1`, the Potency is reported as “inactive”.
In the case of `Nc1ccc(O)c(C(=O)O)c1`, the Potency is reported as “inactive”.
For `O=C1CN(/N=C/c2ccc([N+](=O)[O-])o2)C(=O)N1`, the Potency was “inactive”.
In the case of `COC(=O)c1nc(Cl)c(Cl)nc1N`, the Potency is reported as 10.5 µM (active).
For `Cc1c(N)c(=O)n(-c2ccccc2)n1C`, the Potency was “inactive”.
In the case of `CN(C)CCn1nnnc1SCC1=C(C(=O)O)N2C(=O)[C@@H](NC(=O)Cc3csc(N)n3)[C@H]2SC1`, the Potency is reported as “inactive”.
With `Cc1ccc2c(n1)Oc1ccc(C(C)C(=O)OCC(=O)N(C)C)cc1C2` (stereo not drawn) the Potency was “inactive”.
For `Nc1nc2ccc([N+](=O)[O-])cc2s1`, the Potency was “inactive”.
With `COc1cc2c3cc1Oc1cc(ccc1O)C[C@@H]1c4c(cc(OC)c(O)c4Oc4ccc(cc4)C[C@@H]3N(C)CC2)CC[N+]1(C)C` the Potency was “inactive”.
With `CCOc1ccc2nc(S(N)(=O)=O)sc2c1` the Potency was “inactive”.
In the case of `C#C[C@]1(O)CC[C@H]2[C@@H]3CCc4cc(O)ccc4[C@H]3CC[C@@]21C`, the Potency is reported as “inactive”.
With `Nc1ccc(O)c([N+](=O)[O-])c1` the Potency was “inactive”.
For `O=C(/C=C/c1ccccc1)NCCO`, the Potency was “inactive”.
For `CO[C@@]1(NC(=O)Cc2cccs2)C(=O)N2C(C(=O)O)=C(COC(N)=O)CS[C@@H]21`, the Potency was “inactive”.
For `O=C(O)Cc1ccc(-c2ccccc2)cc1`, the Potency was “inactive”.
With `CCCOC(=O)c1ccc(O)cc1` the Potency was “inactive”.
With `O=C(CCN1CCN(CCO)CC1)N1c2ccccc2Sc2ccc(C(F)(F)F)cc21` the Potency was “inactive”.
For `CC(C)(C)c1nnc(NS(=O)(=O)c2ccc(N)cc2)s1`, the Potency was “inactive”.
With `C=CCCCCCCCCC(=O)O` the Potency was “inactive”.
With `C[N+]1(C)[C@@H]2CC(OC(=O)[C@H](CO)c3ccccc3)C[C@H]1[C@@H]1O[C@@H]12` (stereo partly drawn) the Potency was “inactive”.
With `Cc1c(C(=O)O)c(O)cc2c1C(=O)c1c(O)c([C@@H]3O[C@H](CO)[C@@H](O)[C@H](O)[C@H]3O)c(O)c(O)c1C2=O` the Potency was “inactive”.
In the case of `NC(=O)C(c1ccccc1)(c1ccccc1)[C@@H]1CCN(CCc2ccc3c(c2)CCO3)C1`, the Potency is reported as “inactive”.
In the case of `O=C(O)/C=C\C(=O)O`, the Potency is reported as “inactive”.
For `c1ccc(CCNc2nc(-c3ccccc3)cs2)cc1`, the Potency was “inactive”.
In the case of `CC(=O)SCC(CC(=O)c1ccc(C)cc1)C(=O)O` (stereo not drawn), the Potency is reported as “inactive”.
With `CC(C)OC(=O)c1cc(C(=O)OC(C)C)cc([N+](=O)[O-])c1` the Potency was “inactive”.
With `O=C(CS)Nc1ccccc1` the Potency was “inactive”.
In the case of `CC1(C)S[C@@H]2[C@H](NC(=O)[C@H](N)c3ccccc3)C(=O)N2[C@H]1C(=O)O`, the Potency is reported as “inactive”.
For `Cc1ccc(O)c(-n2nc3ccccc3n2)c1`, the Potency was “inactive”.
In the case of `COc1ccc(-c2cc(=S)ss2)cc1`, the Potency is reported as “inactive”.
For `C#CC1(O)CC[C@H]2[C@@H]3CCC4=CCCC[C@@H]4[C@H]3CC[C@@]21C` (stereo partly drawn), the Potency was “inactive”.
With `CCCCCCCCCCCC(=O)[O][Sn]([CH2]CCC)([CH2]CCC)[O]C(=O)CCCCCCCCCCC` the Potency was “inactive”.
In the case of `Nc1cc(-c2ccncc2)c[nH]c1=O`, the Potency is reported as “inactive”.
For `CCOC(=O)c1ccccc1O`, the Potency was “inactive”.

Molecular target: Protein phosphatase 1D (Homo sapiens) (UniProt O15297)
Sequence (O15297 whole entry, looked up): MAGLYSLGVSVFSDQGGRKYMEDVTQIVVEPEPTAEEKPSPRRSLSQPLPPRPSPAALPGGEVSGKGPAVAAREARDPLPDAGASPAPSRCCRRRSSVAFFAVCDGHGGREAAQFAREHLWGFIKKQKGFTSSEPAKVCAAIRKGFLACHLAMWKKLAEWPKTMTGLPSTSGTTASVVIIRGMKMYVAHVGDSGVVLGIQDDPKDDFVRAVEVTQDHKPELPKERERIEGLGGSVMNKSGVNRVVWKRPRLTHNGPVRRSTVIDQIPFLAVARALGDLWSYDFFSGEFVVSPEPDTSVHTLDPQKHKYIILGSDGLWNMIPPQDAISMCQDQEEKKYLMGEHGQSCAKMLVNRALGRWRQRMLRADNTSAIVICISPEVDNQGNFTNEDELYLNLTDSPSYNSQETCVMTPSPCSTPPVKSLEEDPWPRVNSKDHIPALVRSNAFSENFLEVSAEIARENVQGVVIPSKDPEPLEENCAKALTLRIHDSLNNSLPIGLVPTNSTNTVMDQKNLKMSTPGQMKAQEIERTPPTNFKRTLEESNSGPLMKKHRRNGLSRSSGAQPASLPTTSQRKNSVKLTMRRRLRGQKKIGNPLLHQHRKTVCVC
Assay: RapidFire Mass Spectrometry qHTS Assay for Modulators of WT P53-Induced Phosphatase 1 (WIP1) (AID 1347424);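 further: amount of dephosphorylated VEPPL-S-QETFS peptide product formed by WIP1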
Settings: WIP1 dephosphorylation of phosphopeptide, RapidFire MS; series mostly up to 63 µM
How it was run: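 Mass-spectrometric measurement of dephosphorylated peptide after a 5 min room-temperature reaction of 10 nM WIP1 with 2 uM phosphopeptide, following 1 h compound preincubation in 30 mM MgCl2 buffer.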
With `Clc1ccccc1-c1nc(-c2ccncc2)no1` the Potency was “inactive”.
For `NCCO`, the Potency was “inactive”.
With `COc1cc(NC(C)CCCN)c2ncccc2c1` (stereo not drawn) the Potency was “inactive”.
With `CN1CCN(c2cc3c(nn2)Oc2ccccc2N3C)CC1` the Potency was “inactive”.
For `Oc1c(Br)cc(Br)c2cccnc12`, the Potency was “inactive”.
For `O=C(OCc1ccccc1)c1ccccc1`, the Potency was “inactive”.
In the case of `Nc1ccc(O)c(C(=O)O)c1`, the Potency is reported as 17.8 µM (active).
With `O=C1CN(/N=C/c2ccc([N+](=O)[O-])o2)C(=O)N1` the Potency was “inactive”.
In the case of `COC(=O)c1nc(Cl)c(Cl)nc1N`, the Potency is reported as “inactive”.
In the case of `Cc1c(N)c(=O)n(-c2ccccc2)n1C`, the Potency is reported as “inactive”.
In the case of `CN(C)CCn1nnnc1SCC1=C(C(=O)O)N2C(=O)[C@@H](NC(=O)Cc3csc(N)n3)[C@H]2SC1`, the Potency is reported as “inactive”.
For `Cc1ccc2c(n1)Oc1ccc(C(C)C(=O)OCC(=O)N(C)C)cc1C2` (stereo not drawn), the Potency was “inactive”.
For `Nc1nc2ccc([N+](=O)[O-])cc2s1`, the Potency was “inactive”.
In the case of `COc1cc2c3cc1Oc1cc(ccc1O)C[C@@H]1c4c(cc(OC)c(O)c4Oc4ccc(cc4)C[C@@H]3N(C)CC2)CC[N+]1(C)C`, the Potency is reported as “inactive”.
In the case of `CCOc1ccc2nc(S(N)(=O)=O)sc2c1`, the Potency is reported as “inactive”.
With `C#C[C@]1(O)CC[C@H]2[C@@H]3CCc4cc(O)ccc4[C@H]3CC[C@@]21C` the Potency was “inactive”.
For `Nc1ccc(O)c([N+](=O)[O-])c1`, the Potency was 35.5 µM (active).
For `O=C(/C=C/c1ccccc1)NCCO`, the Potency was “inactive”.
With `CO[C@@]1(NC(=O)Cc2cccs2)C(=O)N2C(C(=O)O)=C(COC(N)=O)CS[C@@H]21` the Potency was “inactive”.
For `O=C(O)Cc1ccc(-c2ccccc2)cc1`, the Potency was “inactive”.
With `CCCOC(=O)c1ccc(O)cc1` the Potency was “inactive”.
With `O=C(CCN1CCN(CCO)CC1)N1c2ccccc2Sc2ccc(C(F)(F)F)cc21` the Potency was “inactive”.
With `CC(C)(C)c1nnc(NS(=O)(=O)c2ccc(N)cc2)s1` the Potency was “inactive”.
With `C=CCCCCCCCCC(=O)O` the Potency was “inactive”.
With `C[N+]1(C)[C@@H]2CC(OC(=O)[C@H](CO)c3ccccc3)C[C@H]1[C@@H]1O[C@@H]12` (stereo partly drawn) the Potency was “inactive”.
With `Cc1c(C(=O)O)c(O)cc2c1C(=O)c1c(O)c([C@@H]3O[C@H](CO)[C@@H](O)[C@H](O)[C@H]3O)c(O)c(O)c1C2=O` the Potency was “inactive”.
For `NC(=O)C(c1ccccc1)(c1ccccc1)[C@@H]1CCN(CCc2ccc3c(c2)CCO3)C1`, the Potency was “inactive”.
With `O=C(O)/C=C\C(=O)O` the Potency was “inactive”.
With `c1ccc(CCNc2nc(-c3ccccc3)cs2)cc1` the Potency was “inactive”.
For `CC(=O)SCC(CC(=O)c1ccc(C)cc1)C(=O)O` (stereo not drawn), the Potency was “inactive”.
For `CC(C)OC(=O)c1cc(C(=O)OC(C)C)cc([N+](=O)[O-])c1`, the Potency was “inactive”.
With `O=C(CS)Nc1ccccc1` the Potency was “inactive”.
In the case of `CC1(C)S[C@@H]2[C@H](NC(=O)[C@H](N)c3ccccc3)C(=O)N2[C@H]1C(=O)O`, the Potency is reported as “inactive”.
In the case of `Cc1ccc(O)c(-n2nc3ccccc3n2)c1`, the Potency is reported as “inactive”.
For `COc1ccc(-c2cc(=S)ss2)cc1`, the Potency was “inactive”.
In the case of `C#CC1(O)CC[C@H]2[C@@H]3CCC4=CCCC[C@@H]4[C@H]3CC[C@@]21C` (stereo partly drawn), the Potency is reported as “inactive”.
For `CCCCCCCCCCCC(=O)[O][Sn]([CH2]CCC)([CH2]CCC)[O]C(=O)CCCCCCCCCCC`, the Potency was “inactive”.
With `Nc1cc(-c2ccncc2)c[nH]c1=O` the Potency was 22.4 µM (active).
With `CCOC(=O)c1ccccc1O` the Potency was “inactive”.
